Results with a measured potency or affinity are listed apart.
system: Staphylococcus aureus; conditions: Concentration 32 ug.mL-1;; ASSAY_TEST Inhibition of Bacterial Growth; detection method Absorption (OD600); MEDIA CAMHB; plate type 384well; NBS; CORNING #3640; time 18 hr

Compound | Inhibition
COc1ccccc1NC(=O)Cn1nc2c(Oc3ccc(Cl)cc3)nccn2c1=O | 6.15%
Cc1nnc2c(S(=O)(=O)N(Cc3ccc(F)cc3)c3ccc(C(C)C)cc3)cccn12 | -0.08%
Cc1ccc(Cl)cc1NC(=O)Cn1c(=O)c2nnc(C(C)C)n2c2ccccc21 | 2.92%
CN(C(=O)Cn1nc2n(Cc3ccco3)c(=O)c3sccc3n2c1=O)c1ccccc1 | 0.44%
COc1cccc(-n2ccn3c(SCc4ccc(C)cc4)nnc3c2=O)c1 | 8.11%
COc1cccc(N(Cc2ccc(F)cc2)S(=O)(=O)c2ccc3nncn3c2)c1 | -0.47%
Cc1ccc(Oc2nccn3c(=O)n(CC(=O)Nc4ccc5c(c4)OCO5)nc23)cc1 | 6.26%
COc1ccc(NC(=O)Cn2nc3c4cc(-c5ccc(F)cc5)nn4ccn3c2=O)c(OC)c1 | 8.82%
CCOC(=O)c1ccc(NC(=O)Cn2nc3c4cc(-c5ccc(C)c(C)c5)nn4ccn3c2=O)cc1 | 3.76%
Cc1nnc2ccc(S(=O)(=O)N(Cc3ccccc3F)c3cc(F)cc(F)c3)cn12 | -3.63%
COc1cccc(CNC(=O)CSc2nnc3c(=O)n(-c4ccccc4)ccn23)c1OC | 2.64%
Cc1ccc(Oc2nccn3c(=O)n(CC(=O)NCc4ccccc4Cl)nc23)cc1 | 12.36%
O=C(CSc1nnc2c(=O)n(-c3ccccc3)ccn12)Nc1cc(F)ccc1F | 5.32%
O=C(CSc1nnc2c(=O)n(-c3ccc(F)cc3)ccn12)NCC1CCCO1 (stereo not given) | 0%
Cc1[nH]c2ccccc2c1C(=O)CSc1nnc2c(=O)n(-c3ccccc3)ccn12 | 16.56%
COc1ccc(NC(=O)Cn2nc3ccc(SC4CCCCC4)nn3c2=O)c(OC)c1 | 7.02%
CCCN(C)c1nccn2c(=O)n(CC(=O)Nc3ccc(Br)cc3)nc12 | 8.04%
COc1cccc(NC(=O)Cn2nc3ccc(-c4ccc(C)c(C)c4)nn3c2=O)c1 | -14.65%
COc1cccc(CN(c2cc(C)cc(C)c2)S(=O)(=O)c2cccn3c(C)nnc23)c1 | -0.14%
Cc1cc2nn(CC(=O)N3CCCc4ccccc43)c(=O)n2c(Nc2ccc(F)cc2)n1 | 6.5%

Compound | Inhibition
COc1ccc(-n2ccn3c(-c4ccc([N+](=O)[O-])cc4)nnc3c2=O)cc1 | 12.69%
COc1ccc(-c2noc(Cn3nc4ccc(-c5ccccc5)nn4c3=O)n2)cc1OC | 7.44%
Cc1nnc2ccc(S(=O)(=O)N(Cc3ccccc3F)c3cccc(F)c3)cn12 | 9.15%
COc1ccc(-c2cc3c4nn(CC(=O)Nc5cc(OC)cc(OC)c5)c(=O)n4ccn3n2)cc1 | -11.7%
O=C(Cn1nc2c(SC3CCCCC3)nccn2c1=O)Nc1cccc(Br)c1 | -4.73%
N#Cc1ccc(NC(=O)CSc2nnc3c4cc(-c5ccc(F)cc5)nn4ccn23)cc1 | 5.96%
COc1ccccc1CNC(=O)CSc1nnc2c3cc(-c4ccc(C)cc4)nn3ccn12 | -5.58%
O=C(Cn1nc2c(SCc3ccccc3)nccn2c1=O)NCc1ccccc1 | -16.25%
COc1ccc(-c2cc3c4nn(CC(=O)Nc5cc(C)cc(C)c5)c(=O)n4ccn3n2)cc1 | 1.97%
N#CCSc1nnc2c(=O)n(-c3ccc(Br)cc3)ccn12 | 14.93%
CCc1ccccc1NC(=O)Cn1c(=O)c2nnc(C(C)C)n2c2ccccc21 | 5.45%
Cc1ccc(C)c(Cn2nc3ccc(-c4ccc(C)c(C)c4)nn3c2=O)c1 | 6.01%
COc1ccc(NC(=O)c2ccc3nn(CC(=O)Nc4cccc(SC)c4)c(=O)n3c2)cc1 | -4.7%
Cc1nnc2c(S(=O)(=O)N(Cc3ccccc3F)c3cc(F)cc(F)c3)cccn12 | -8.28%
Cc1ccc(Cl)cc1NC(=O)CSc1nnc2n(CC3CCCO3)c(=O)c3sccc3n12 (stereo not given) | 8.22%
Cc1ccc(-c2ccc3nnc(CCC(=O)NCc4ccc(C(F)(F)F)cc4)n3n2)cc1C | 17.72%
COc1ccc(NC(=O)Cn2nc3c(Sc4ccccc4)nc4ccccc4n3c2=O)cc1Cl | -0.59%
COc1ccc(-c2cc3c4nnc(SCC(=O)Nc5ccccc5Cl)n4ccn3n2)cc1 | -12.96%
Cc1ccccc1Cn1nc2ccc(-c3ccccc3)nn2c1=O | 10.41%
CC(C)Cn1c(=O)c2sccc2n2c(=O)n(CC(N)=O)nc12 | -15.52%

system: Escherichia coli; conditions: Concentration 32 ug.mL-1;; ASSAY_TEST Inhibition of Bacterial Growth; detection method Absorption (OD600); MEDIA CAMHB; plate type 384well; NBS; CORNING #3640; time 18 hr

Compound | Inhibition
COc1ccccc1NC(=O)Cn1nc2c(Oc3ccc(Cl)cc3)nccn2c1=O | -7.74%
Cc1nnc2c(S(=O)(=O)N(Cc3ccc(F)cc3)c3ccc(C(C)C)cc3)cccn12 | -8.42%
Cc1ccc(Cl)cc1NC(=O)Cn1c(=O)c2nnc(C(C)C)n2c2ccccc21 | -2.02%
CN(C(=O)Cn1nc2n(Cc3ccco3)c(=O)c3sccc3n2c1=O)c1ccccc1 | -5.3%
COc1cccc(-n2ccn3c(SCc4ccc(C)cc4)nnc3c2=O)c1 | -4.39%
COc1cccc(N(Cc2ccc(F)cc2)S(=O)(=O)c2ccc3nncn3c2)c1 | -9.93%
Cc1ccc(Oc2nccn3c(=O)n(CC(=O)Nc4ccc5c(c4)OCO5)nc23)cc1 | -6.61%
COc1ccc(NC(=O)Cn2nc3c4cc(-c5ccc(F)cc5)nn4ccn3c2=O)c(OC)c1 | -0.75%
CCOC(=O)c1ccc(NC(=O)Cn2nc3c4cc(-c5ccc(C)c(C)c5)nn4ccn3c2=O)cc1 | -8.53%
Cc1nnc2ccc(S(=O)(=O)N(Cc3ccccc3F)c3cc(F)cc(F)c3)cn12 | -18.18%
COc1cccc(CNC(=O)CSc2nnc3c(=O)n(-c4ccccc4)ccn23)c1OC | -7.08%
Cc1ccc(Oc2nccn3c(=O)n(CC(=O)NCc4ccccc4Cl)nc23)cc1 | -4.03%
O=C(CSc1nnc2c(=O)n(-c3ccccc3)ccn12)Nc1cc(F)ccc1F | -13.66%
O=C(CSc1nnc2c(=O)n(-c3ccc(F)cc3)ccn12)NCC1CCCO1 (stereo not given) | -8.97%
Cc1[nH]c2ccccc2c1C(=O)CSc1nnc2c(=O)n(-c3ccccc3)ccn12 | -0.61%
COc1ccc(NC(=O)Cn2nc3ccc(SC4CCCCC4)nn3c2=O)c(OC)c1 | -7.62%
CCCN(C)c1nccn2c(=O)n(CC(=O)Nc3ccc(Br)cc3)nc12 | -5.88%
COc1cccc(NC(=O)Cn2nc3ccc(-c4ccc(C)c(C)c4)nn3c2=O)c1 | -17.62%
COc1cccc(CN(c2cc(C)cc(C)c2)S(=O)(=O)c2cccn3c(C)nnc23)c1 | -8.8%
Cc1cc2nn(CC(=O)N3CCCc4ccccc43)c(=O)n2c(Nc2ccc(F)cc2)n1 | -0.15%

Compound | Inhibition
COc1ccc(-n2ccn3c(-c4ccc([N+](=O)[O-])cc4)nnc3c2=O)cc1 | -0.05%
COc1ccc(-c2noc(Cn3nc4ccc(-c5ccccc5)nn4c3=O)n2)cc1OC | -3.1%
Cc1nnc2ccc(S(=O)(=O)N(Cc3ccccc3F)c3cccc(F)c3)cn12 | -8.44%
COc1ccc(-c2cc3c4nn(CC(=O)Nc5cc(OC)cc(OC)c5)c(=O)n4ccn3n2)cc1 | -10.82%
O=C(Cn1nc2c(SC3CCCCC3)nccn2c1=O)Nc1cccc(Br)c1 | -7.3%
N#Cc1ccc(NC(=O)CSc2nnc3c4cc(-c5ccc(F)cc5)nn4ccn23)cc1 | -4.2%
COc1ccccc1CNC(=O)CSc1nnc2c3cc(-c4ccc(C)cc4)nn3ccn12 | -8.49%
O=C(Cn1nc2c(SCc3ccccc3)nccn2c1=O)NCc1ccccc1 | -19.33%
COc1ccc(-c2cc3c4nn(CC(=O)Nc5cc(C)cc(C)c5)c(=O)n4ccn3n2)cc1 | 7.1%
N#CCSc1nnc2c(=O)n(-c3ccc(Br)cc3)ccn12 | -0.38%
CCc1ccccc1NC(=O)Cn1c(=O)c2nnc(C(C)C)n2c2ccccc21 | 0.46%
Cc1ccc(C)c(Cn2nc3ccc(-c4ccc(C)c(C)c4)nn3c2=O)c1 | -0.08%
COc1ccc(NC(=O)c2ccc3nn(CC(=O)Nc4cccc(SC)c4)c(=O)n3c2)cc1 | -9.26%
Cc1nnc2c(S(=O)(=O)N(Cc3ccccc3F)c3cc(F)cc(F)c3)cccn12 | 2.33%
Cc1ccc(Cl)cc1NC(=O)CSc1nnc2n(CC3CCCO3)c(=O)c3sccc3n12 (stereo not given) | -0.5%
Cc1ccc(-c2ccc3nnc(CCC(=O)NCc4ccc(C(F)(F)F)cc4)n3n2)cc1C | 1.8%
COc1ccc(NC(=O)Cn2nc3c(Sc4ccccc4)nc4ccccc4n3c2=O)cc1Cl | -7.36%
COc1ccc(-c2cc3c4nnc(SCC(=O)Nc5ccccc5Cl)n4ccn3n2)cc1 | -8.41%
Cc1ccccc1Cn1nc2ccc(-c3ccccc3)nn2c1=O | 1.97%
CC(C)Cn1c(=O)c2sccc2n2c(=O)n(CC(N)=O)nc12 | -14.55%

Reference: ChEMBL document CHEMBL4513146, “CO-ADD screening of Karazin Kharkiv National University (Ukraine) compounds”
